In PubChem BioAssay (NCATS):
Where “and” joins values, the source holds several entries; their conditions need not be identical. Equal values may be shown once. Calls of active or inactive are those of the source. No rule for the calls is given here.

Molecular target: Nuclear receptor subfamily 1 group I member 2 (Rattus norvegicus) (UniProt Q9R1A7)
Test: qHTS assay for small molecule activators of the rat pregnane X receptor (rPXR) signaling pathway (AID 651751)
Details: rPXR reporter cells, luciferase (One-Glo), 24 h
Also: 0% is about no effect.

Chain of Nuclear receptor subfamily 1 group I member 2 (Rattus norvegicus) (Q9R1A7 whole entry, looked up): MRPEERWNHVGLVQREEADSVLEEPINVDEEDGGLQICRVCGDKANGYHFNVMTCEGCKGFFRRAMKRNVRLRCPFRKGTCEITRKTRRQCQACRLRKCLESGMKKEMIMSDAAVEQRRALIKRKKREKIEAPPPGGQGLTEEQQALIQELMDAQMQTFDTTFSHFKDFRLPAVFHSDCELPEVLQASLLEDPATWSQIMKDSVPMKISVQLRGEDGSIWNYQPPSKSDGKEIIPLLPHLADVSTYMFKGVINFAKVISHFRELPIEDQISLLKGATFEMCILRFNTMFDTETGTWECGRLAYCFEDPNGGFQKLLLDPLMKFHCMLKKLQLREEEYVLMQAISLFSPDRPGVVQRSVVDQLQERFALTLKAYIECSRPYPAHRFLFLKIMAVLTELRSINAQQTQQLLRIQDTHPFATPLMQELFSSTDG

For `ClC(Cl)Cl`, which max response is on record?
Its max response is -6.93% (inactive).

Which max response does the source give for `CO[C@@H]1[C@H](OC(=O)/C=C/C=C/C=C/C=C/C(=O)O)CC[C@]2(CO2)[C@H]1[C@@]1(C)O[C@@H]1CC=C(C)C` here?
The max response was -5.29% (inactive).

Which max response does the source give for `C=CC(C)(O)CC/C=C(\C)CCC=C(C)C` (stereo not given) here?
The max response was 14.8% (inactive).

With `OCCOCCOCCO` as the compound, how does the max response read?
Its max response is 0.109% (inactive) and -2.24% (inactive).

With `CO/N=C(/C(=O)N[C@@H]1C(=O)N2C(C(=O)O)=C(COC(N)=O)CS[C@H]12)c1ccco1` as the compound, how does the max response read?
The max response was -2.68% (inactive).

For `NCCO/C=C/[C@H](N)C(=O)O`, which max response is on record?
Its max response is -1.31% (inactive).

For `CC(C)(C)CC(C)(C)c1ccc(OCCO)cc1`, which max response is on record?
The max response was -14.4% (inactive).

With `CCCCCCCCCCCCCCCCCC(=O)OC[C@@H](O)[C@H]1OC[C@H](O)[C@H]1O` as the compound, how does the max response read?
The max response was 2.96% (inactive).

With `OC[C@H]1O[C@@](CO)(O[C@H]2O[C@H](CO)[C@@H](O)[C@H](O)[C@H]2O)[C@@H](O)[C@@H]1O` as the compound, how does the max response read?
Its max response is 1.07% (inactive).

Which max response does the source give for `Oc1cccc(O)c1O` here?
Its max response is -3.92% (inactive).

With `CC1=CC(=O)NS(=O)(=O)O1` as the compound, how does the max response read?
Its max response is 4.96% (inactive) and 0.0631% (inactive).

Which max response does the source give for `OC[C@H]1O[C@@H]2O[C@H]3[C@H](O)[C@@H](O)[C@@H](O[C@H]4[C@H](O)[C@@H](O)[C@@H](O[C@H]5[C@H](O)[C@@H](O)[C@@H](O[C@H]6[C@H](O)[C@@H](O)[C@@H](O[C@H]7[C@H](O)[C@@H](O)[C@@H](O[C@H]1[C@H](O)[C@H]2O)O[C@@H]7CO)O[C@@H]6CO)O[C@@H]5CO)O[C@@H]4CO)O[C@@H]3CO` here?
Its max response is 1.3% (inactive) and 2.85% (inactive).

Tested on: not listed separately
Test: qHTS assay for small molecule activators of the human pregnane X receptor (PXR) signaling pathway (AID 720659)
Details: DPX-2 HepG2 CYP3A4-luciferase, 24 h; series mostly up to 92.3 µM; activation: at the top concentration

Which “activation” value does the source give for `ClC(Cl)Cl` here?
Its value is -13.1% (inactive).

For `CO[C@@H]1[C@H](OC(=O)/C=C/C=C/C=C/C=C/C(=O)O)CC[C@]2(CO2)[C@H]1[C@@]1(C)O[C@@H]1CC=C(C)C`, which “activation” value is on record?
The value was 14.4% (inactive).

For `CO/N=C(/C(=O)N[C@@H]1C(=O)N2C(C(=O)O)=C(COC(N)=O)CS[C@H]12)c1ccco1`, which “activation” value is on record?
The value was -3.62% (inactive).

Which “activation” value does the source give for `OC[C@H]1O[C@@](CO)(O[C@H]2O[C@H](CO)[C@@H](O)[C@H](O)[C@H]2O)[C@@H](O)[C@@H]1O` here?
The value was 13.5% (inactive).

Which “activation” value does the source give for `[O-][N+](=Nc1ccccc1)c1ccccc1` here?
Its value is 18% (inactive).

Which “activation” value does the source give for `Oc1cccc(O)c1O` here?
Its value is -1.85% (inactive).

Which outcome does the source give for `CC1=CC(=O)NS(=O)(=O)O1` here?
Its outcome is “inactive”.

With `OC[C@H]1O[C@@H]2O[C@H]3[C@H](O)[C@@H](O)[C@@H](O[C@H]4[C@H](O)[C@@H](O)[C@@H](O[C@H]5[C@H](O)[C@@H](O)[C@@H](O[C@H]6[C@H](O)[C@@H](O)[C@@H](O[C@H]7[C@H](O)[C@@H](O)[C@@H](O[C@H]1[C@H](O)[C@H]2O)O[C@@H]7CO)O[C@@H]6CO)O[C@@H]5CO)O[C@@H]4CO)O[C@@H]3CO` as the compound, how does the outcome read?
The outcome was “inactive”.
